A selection: hits, their analogues and other compounds. The true share with any hit is near 0.37%.
CBFb-RUNX1 inh: qHTS Assay for Compounds Blocking the Interaction Between CBF-beta and RUNX1 for the Treatment of Acute Myeloid Leukemia; Runt-related transcription factor 1 (Homo sapiens) + Core-binding factor subunit beta …; AlphaScreen CBFb-His/RUNX1-biotin binding, biochemical; Potency, µM (top dose mostly 59.8 µM), for the others: top-dose activity, negative = inhibition, usual class: inhibitors; 230,000 tested, under 10 active; AID 1477, 2009; further: % of control where 0% means no effect
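Read-out: AlphaScreen. Format: His-CBF-beta with biotinylated RUNX1 (30 nM each) preincubated 20 min, compound 15 min, Ni-chelate plus streptavidin beads 90 min; room temperature throughout.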
PTAP TSG101 blk: qHTS Assay for Iinhibitors of HIV-1 Budding by Blocking the Interaction of PTAP/TSG101; Tumor susceptibility gene 101 protein (Homo sapiens), Q99816; Fluorescence polarization, FITC-PTAP peptide / Tsg101 binding; Potency, µM (doses to about 115 µM), for inactives: top-dose activity change, negative = inhibition, usual class: inhibitors; 340,000 tested, under 10 active; active means well fitted inhibition curve with a large enough effect in the main read-out, with a control signal flat, not every such curve was filed as active; inconclusive means small, poorly fitted or top-dose-only effect, or effect the other way, or a change in a side signal; inactive means no such curve, though single readings can be large or run the other way; further: potency means the concentration at half of the fitted maximal effect; % of control where 0% means no effect
Target sequence (Q99816 whole entry, looked up): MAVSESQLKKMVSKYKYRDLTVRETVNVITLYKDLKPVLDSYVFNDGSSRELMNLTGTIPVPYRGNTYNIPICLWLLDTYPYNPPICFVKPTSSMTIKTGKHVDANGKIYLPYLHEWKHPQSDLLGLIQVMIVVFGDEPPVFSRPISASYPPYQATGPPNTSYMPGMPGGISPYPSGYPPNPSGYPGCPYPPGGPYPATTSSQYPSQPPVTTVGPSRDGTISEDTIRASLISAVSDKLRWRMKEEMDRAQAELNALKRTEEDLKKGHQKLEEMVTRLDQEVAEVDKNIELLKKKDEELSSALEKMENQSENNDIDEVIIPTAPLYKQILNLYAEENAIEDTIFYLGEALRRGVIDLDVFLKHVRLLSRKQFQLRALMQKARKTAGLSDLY
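Fluorescence anisotropy tracks displacement of a FITC-tagged PTAP peptide (50 nM) from the Tsg101 binding domain (10 uM), following a 20 min room-temperature incubation at pH 7.5.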
MBNL1-CUG inh: qHTS Assay for Inhibitors of MBNL1-poly(CUG) RNA binding; AID 2675, 2010; TR-FRET MBNL1-His/biotin-(CUG)12 binding, 665/545 ratio; Potency, µM (titrated, usually from 57.5 µM), for inactives: top-dose activity change, negative = inhibition, hits mostly inhibitors; 280,000 compounds, 0.036% hits; active means well fitted inhibition curve with a large enough effect in the signal ratio, with a control signal flat, not every such curve was filed as active; inconclusive means small, poorly fitted or top-dose-only effect, or effect the other way, or a change in a side signal; inactive means no such curve, though single readings can be large or run the other way; the % refers to the signal ratio; further: potency means the concentration at half of the fitted maximal effect; on the % scale 0 is the no-effect control and ±100 the full control effect
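Ratiometric TR-FRET (665 over 545 nm, excitation 340 nm) tracks disruption of MBNL1-His/biotin-(CUG)12 complex after 60 min at room temperature, with compounds at 92 nM to 58 uM final.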
Vif-A3F inh: qHTS for Inhibitors of Vif-A3F Interactions: qHTS; AID 602313, 2012; 390,000 compounds, 0.2% hits; Potency, µM (highest dose often 46.1 µM), for the others: at the top dose activity, negative = active; HeLa A3F-eYFP + Vif (tagged APOBEC3F with the HIV-1 protein that degrades it), YFP fluorescence increase; further: potency means the concentration at half of the fitted maximal effect; % of control where 0% means no effect; nearly all actives have a fitted effect of over 65% in size
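HeLa cells stably expressing Vif plus C-terminally eYFP-tagged A3F were seeded, incubated overnight at 37 deg C, dosed with compound, incubated overnight again at 37 deg C. Yellow fluorescence (Ex 488/Em 500-530) reported blocked Vif-mediated A3F-eYFP degradation.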
Epigenetic reg: Quantitative High-Throughput Screen for Regulators of Epigenetic Control | AID 1865, 2009 | murine LDR cells, GFP reporter derepression, 30 h | 280,000 compounds, 0.2% hits | Potency, µM (titrated, usually from 53.9 µM), for inactives: at the highest dose GFP activation, usual class: activators; further: potency means the concentration at half of the fitted maximal effect; % of control where 0% means no effect; nearly all actives have a fitted effect of over 60% in size
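Murine LDR cells bearing a silenced CMV-driven GFP reporter were exposed to compound for 30 h at 37 C. After PBS washes, GFP-positive cells (20-120 um objects) counted by laser-scanning microplate cytometry.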
Vif-A3G inh: qHTS for Inhibitors of Vif-A3G Interactions: qHTS; HeLa A3G-eYFP + Vif (tagged APOBEC3G with the HIV-1 protein that degrades it), YFP fluorescence, overnight; Potency, µM (doses to about 46.1 µM), for inactives: at the highest dose activity, negative = active, usual class: inhibitors; 410,000 compounds, 0.076% hits; further: potency means the concentration at half of the fitted maximal effect; on the % scale 0 is the no-effect control and ±100 the full control effect; nearly all actives have a fitted effect of over 60% in size
Target sequence (Q9HC16 whole entry, looked up): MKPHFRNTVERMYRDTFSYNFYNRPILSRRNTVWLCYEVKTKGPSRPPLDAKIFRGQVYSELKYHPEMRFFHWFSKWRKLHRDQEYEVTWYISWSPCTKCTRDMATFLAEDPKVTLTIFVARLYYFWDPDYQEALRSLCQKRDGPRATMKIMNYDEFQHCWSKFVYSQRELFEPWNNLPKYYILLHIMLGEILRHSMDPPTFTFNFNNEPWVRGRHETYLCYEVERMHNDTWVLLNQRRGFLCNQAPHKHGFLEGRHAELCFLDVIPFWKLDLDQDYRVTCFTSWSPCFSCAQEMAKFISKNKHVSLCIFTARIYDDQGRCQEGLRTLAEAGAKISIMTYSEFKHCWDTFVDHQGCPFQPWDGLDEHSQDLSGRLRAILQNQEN
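HeLa cells stably expressing Vif and C-terminally eYFP-tagged A3G, seeded overnight at 37 deg C, then exposed to compound by pintool overnight at 37 deg C. Rise in yellow fluorescence (Ex 488/Em 500-530, Acumen) marks blocked Vif-driven A3G degradation.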
* hit, by the source's call; ? = inconclusive; · = no result given; [ ] = dose if it differs, or a comment. Unless noted, the call rests on the fitted dose curve; in most records, active means well fitted curve in the direction sought with a large enough effect; inconclusive means small, poorly fitted or top-dose-only effect, or another doubt; inactive means no such curve, though single readings can be large; an effect the other way counts as inactive or inconclusive.

SMILES	CBFb-RUNX1 inh	PTAP TSG101 blk	MBNL1-CUG inh	Vif-A3F inh	Epigenetic reg	Vif-A3G inh
CCS(=O)(=O)c1nn2c(N)c(/C=C3/C=CC(=O)C(OC)=C3)c(=O)nc2s1	-10%	42%	·	20µM*	1%	-8%
Cn1cc(/C=C2\SC(=S)N(NC(=O)c3cccc(Cl)c3)C2=O)c2ccccc21	6%	?	-5%	7.9µM*	2%	?
c1ccc2c(c1)nc(N1CCOCC1)c1nnnn12	8%	-10%	-9%	3.2µM*	2%	0%
CCCOc1ccc(C(=O)Nc2cccc(NC(=O)c3ccc(Cl)cc3Cl)c2)cc1	·	·	·	?	?	13µM*
C(=C\c1ccnc2ccccc12)/c1ccc(N2CCNCC2)cc1	·	·	·	·	·	-3%
Cc1ccc2nc(SCC(=O)Nc3ccccc3N3CCOCC3)c(C#N)cc2c1	8%	-1%	?	-3%	-1%	?
c1cc(CNc2ccc3c(c2)OCO3)ccn1	-14%	-25%	12%	-7%	0%	1%
O=[N+]([O-])c1cccc(S(=O)(=O)Nc2nc3ccccc3nc2Nc2cccc(S(=O)(=O)N3CCCCC3)c2)c1	4%	-4%	-1%	0%	-1%	1%
CCCC1=[N+](CC(=O)c2ccc(Br)cc2)CCn2cccc21	-8%	0%	-7%	11µM*	0%	-23%
COc1ccc(OC)c(C(Cc2ccnc3ccccc23)Cc2ccnc3ccccc23)c1	·	·	·	·	·	-11%
COC1=C(OC)C(=O)C(Sc2ccc3ccccc3c2)=CC1=O	·	-1%	·	25µM*	·	?
c1ccc2[nH]c(-c3ccnc4ccccc34)nc2c1	3%	-3%	?	-4%	0%	-14%
O=C(C[n+]1ccccc1Br)c1ccc2c(c1)CCCC2	·	·	·	·	·	2%
O=C1N/C(=C/c2cccn2-c2ccccc2)C(=O)N1Cc1ccc(F)cc1	14%	1%	10%	-1%	7.1µM*	-1%
COc1ccc(N/C=C\C(=O)c2ccc(Br)cc2)cc1OC	-3%	?	·	32µM*	?	-29%
COc1ccc(-c2nc(SCC(=O)Nc3c(F)cccc3F)n[nH]2)cc1	·	-3%	·	1%	·	2%
NC1(c2ccc(-c3nc4ccn5c(=O)[nH]nc5c4cc3-c3ccccc3)cc2)CCC1	·	·	·	·	·	5%
CCc1cc[n+](CC(=O)c2ccc(F)cc2)cc1C(=O)O	·	·	·	·	·	1%
Cc1ccc(NC(=O)CSc2nc3c(cc2C#N)C(=O)CCC3)cc1S(=O)(=O)N(C)C	-11%	-3%	?	?	12%	-2%
COc1cc(/C=C2\C(=N)N3N=CSC3=NC2=O)cc(Br)c1OC(=O)c1ccco1	10%	9%	-2%	22µM*	1%	?
CCN(CC)C(=S)SSC(=S)N(CC)CC	·	2%	81%	8%	0.25µM*	-10%
Nc1ccc(-c2cc3ccccc3[nH]2)cc1	·	·	·	·	·	-6%
CC(C)CC(=O)N1C/C=C\C[C@@H](c2ccc(Cl)cc2)N(Cc2ccc(Cl)cc2)C(=O)[C@@H]1Cc1ccccc1	·	·	·	·	·	-1%
CCOC(=O)/C(=C/C=C1\Sc2cc(OCC)c(OCC)cc2N1CC)C(C)=O	13%	?	·	6%	22µM*	9%
COc1ccc2nc(N3CCCC3)c(C#N)cc2c1	?	?	77%	11µM*	1%	-14%
SMILES	CBFb-RUNX1 inh	PTAP TSG101 blk	MBNL1-CUG inh	Vif-A3F inh	Epigenetic reg	Vif-A3G inh
O=C(c1cccc(Cl)c1Cl)N(Cc1ccco1)Cc1cccs1	·	·	·	·	·	-4%
COc1ccccc1Nc1nc(Cl)c(C=O)s1	14%	3%	?	?	4%	?
CCOc1ccc(Nc2oc(/C=C/c3ccc(OC)c(OC)c3)nc2C#N)cc1	·	·	·	0%	32µM*	3%
Cn1c(=O)c(/C=C/c2ccc(F)cc2)nc2ccccc21	29%	-12%	16%	?	3%	-17%
Cc1cc(Cl)ccc1OCC(=O)Nc1cccc(-c2nc3ccccc3o2)c1	·	·	·	·	·	3%
C[N+]1(CC(=O)c2ccc(Oc3ccccc3)cc2)CCOCC1	·	·	·	·	·	3%
O=C1CN(CCN2CC(=O)NC(=O)C2)CC(=O)N1	·	·	·	·	·	0%
CCN(CC)c1ccc(/C=C/c2ccnc3ccccc23)cc1	·	·	·	·	·	11µM*
Nc1c(C(=O)N/N=C/c2cccnc2)oc2nc(-c3ccccc3)cc(-c3ccco3)c12	-16%	?	?	10µM*	7%	-13%
COC1=C/C(=C/c2c(N)n3nc(-c4ccc(C)cc4)sc3nc2=O)C=CC1=O	8%	-5%	2%	11µM*	?	-18%
CCN1C(=O)c2cccc3c(NC(=O)c4ccc5c(c4)OCCO5)ccc1c23	9%	?	7%	?	22µM*	0%
CC(C)(C)n1ncc2c(=O)n(Cc3cccc(-c4cccs4)c3)cnc21	·	·	·	·	·	1%
Cc1cc(/C=C2\NC(=S)N(C)C2=O)ccc1N1CCCC1	4%	?	?	?	?	6.3µM*
COc1ccc(NC(=O)c2cccc3c(Br)cccc23)cc1	·	4%	11%	-4%	·	-6%
COc1ccc(S(=O)(=O)Oc2ccc3ccccc3c2)cc1	?	2%	-7%	-17%	2%	?
N#Cc1sc2nc(-c3cccs3)cc(-c3ccc(Cl)cc3)c2c1N	15%	-5%	11%	?	14µM*	?
CCCCN1/C(=C/c2cccc[n+]2C)Sc2cc(NC(C)=O)ccc21	·	0%	?	-9%	·	-13%
CC(C)CCNC(=O)c1ccc2c(c1)NC(=O)C(CS(=O)(=O)Cc1cccc(Br)c1)N2 (stereo not given)	·	·	·	11µM*	?	?
COc1ccc2c3c([nH]c2c1)[C@@H]1C[C@@H]2[C@@H](C[C@H](O)[C@H](OC)[C@H]2C(=O)O)CN1CC3	5%[21.7 µM]	·	·	·	0%[16.9 µM]	·
CC(C)COc1ccc(C(=O)N/C(=C\c2cccc([N+](=O)[O-])c2)C(=O)O)cc1	-4%	-4%	22%	-2%	0%	0%
O=C(Nc1cccc(OCc2cc(=O)n3c4c(sc3n2)CCCC4)c1)c1ccc(F)cc1	·	·	·	-20%	25µM*	-2%
CN(C)c1ccc(/C=C2/CCCc3c2nc2ccccc2c3C(=O)O)cc1	·	·	·	·	·	-3%
Cc1cc2nc3c(=O)n(CCc4ccccc4)c(=O)[nH]c3nc2cc1N	-8%	?	?	6.3µM*	0%	?

Screening data deposited in PubChem BioAssay by National Center for Advancing Translational Sciences (NCATS).
